# Measured values as given in article PMC12136788.
# In all, about 24,000 sequences were measured (“enrichment r”: median about 0.99, highest 2% from about 3.7 on). This excerpt belongs to a sample that is enriched for the highest values.
# B1: chr9:14812383:14812384:-_ENSMUSG00000031934_ENSMUST00000164273|mus_mus|mus_mus_mus_hu_True|38_108 (ssRNA)
# RNA: GGGAGUUCUACAGUCCGACGAUCAUAGCUCAAGUAGAUACACGCUAACAGUAUAAUGAUGAGUGUCAGCAGGCGGCAGCUAAUGUACUUGAUGAUUAAAUGACUAGAAUUUUUCUUUGUCUUCAAGUACUGCUCCACAAUUGGCAACAGAGGAUUGAGCAUCA
# B2: chr13:120183613:120183614:-_ENSMUSG00000025453_ENSMUST00000099149|mus_hu|FALSE|FALSE (ssRNA)
# RNA: GGGAGUUCUACAGUCCGACGAUCGUAAAUAAAACUAAUCAGCGUUCCUGAUGUCUUUAAAAGGUCAGCUUCAUGAACACCUAAUGUUGGAUUAACCAUAGGGGCUCGCACUUUGACCACCAAAUCAGAAGCCAGCACUUCCUUCAACAGAGGAUUGAGCAUCA
# B3: chr7:34927866:34927867:-_ENSMUSG00000052997_ENSMUST00000102746|mus_mus|FALSE|FALSE (ssRNA)
# RNA: GGGAGUUCUACAGUCCGACGAUCGCUUUUGGCAGCAUCUUCAGCUUGUUUUGGCCCCACUUUUUCAGGGCUGUCACCAACUACUUCAAAUUCAACAUCCUUUCCAAGAUCUUCACUAUGAAGAAUGUUGAUCAGCAAAGUAUACAACAGAGGAUUGAGCAUCA
# B4: chr6:52144354:52144355:-_ENSG00000112118_ENST00000229854|hu_hu|FALSE|FALSE (ssRNA)
# RNA: GGGAGUUCUACAGUCCGACGAUCGGCUGGGGCCUUCUCCGGCAUCUCCUGGAUGGUGAUGGUCUGGUGAUCCUUGUAGACAGAAAGGCCAUAUUCUGUCUCAAGGGGAUUGUUCUCCUCAUCCUUGGUAGGAUAGACAGAGCUCAACAGAGGAUUGAGCAUCA
# B5: chrX:15845472:15845473:-_ENSG00000182287_ENST00000329235|hu_hu|motif|central (ssRNA)
# RNA: GGGAGUUCUACAGUCCGACGAUCCCACAAGAAGUCAUCAACAAGGGAGGAGAGUUAUGUCAGUCCAAUUUCUUCAAGAACACGGCGUGGGGUUUCAGCUUCCUCCUGCAGUAGAUCAGCCUGCUCAAUUGCUUUAAGGACAUUCAACAGAGGAUUGAGCAUCA
# B6: chr16:45382771:45382772:-_ENSMUSG00000022661_ENSMUST00000163230|mus_mus|mus_mus_mus_hu_True|8_78 (ssRNA)
# RNA: GGGAGUUCUACAGUCCGACGAUCCUGGGUCAUGUUAUAAGACAAAUGGACAGGGAGAGCAUGCUUUUCAAAAAAUGUGAGCUAUUGUCUAAGACUAACAAUAUUUAUCUAGCUAUAAAAAUAAGUUUUAAAUGGACGUUAAGACAACAGAGGAUUGAGCAUCA
# B7: chr2:121258011:121258012:+_ENSMUSG00000027248_ENSMUST00000028683|mus_mus|FALSE|FALSE (ssRNA)
# RNA: GGGAGUUCUACAGUCCGACGAUCCUUGCCUUGUAUCAAAUCUUUAUUAUCUUCCGUCAUAUGAGGACAGAGACCAAAAAUGCUAUCCUGAAUAAAUUUCUUGAUCUUGCCACUGGUCAUUUUCUUUUCAGUAUAUGCCACAGUCAACAGAGGAUUGAGCAUCA
# B8: chr15:42481402:42481403:-_ENSG00000166887_ENST00000318006|hu_hu|FALSE|FALSE (ssRNA)
# RNA: GGGAGUUCUACAGUCCGACGAUCCUUUGAAACCGUAGUGAUUUGUUGAAAUGUCAAUAGGUCAUGGACAUAAAUGUUAUUUUCUAACAAGCUGACCAGAAUCUUAAACUGGGAAACCACAUGGAUCUGCUGAAUCUUUUUGGACAACAGAGGAUUGAGCAUCA
# B9: chr16:45382771:45382772:-_ENSMUSG00000022661_ENSMUST00000163230|mus_mus|mus_mus_mus_hu_True|18_78 (ssRNA)
# RNA: GGGAGUUCUACAGUCCGACGAUCCUGGGUCAUGUUAUAAGACAAAUGGACAGGGAGAGCAUGCUUUUCAAAAAAUGUGAGCUAUUGUCUAAGACUAACAAUAUUUAUCUAGCUAUAUAAAAAUAAGAAAUGAAUAAGUUAAGACAACAGAGGAUUGAGCAUCA
# B10: chr16:45382771:45382772:-_ENSMUSG00000022661_ENSMUST00000163230|mus_mus|mus_mus_mus_hu_True|1_78 (ssRNA)
# RNA: GGGAGUUCUACAGUCCGACGAUCCUGGGUCAUGUUAUAAGACAAAUGGACAGGGAGAGCAUGCUUUUCAAAAAAUGUGAGCUAUUGUCUAAGACUAACAAUAUUUAUCUAGCUAUAAAAAUAAGUUAAAUGAAUAAACAUUACCAACAGAGGAUUGAGCAUCA
# B11: 83126405_83126525_1642_CDS_ENSMUSG00000058881_ENSMUST00000071233|mouse|control|control (ssRNA)
# RNA: GGGAGUUCUACAGUCCGACGAUCCCGGGGAUCAAGGUGGCCAGAAAGCAUGGGGUCCCCAGGUACACUGGCCCUCUUCCUCGGGGGAGCUUGGGUAGCCGGAGCAUCCUGUUCACGCUUGCGUUUUUCCUGGCUCACCAGUAUCAACAGAGGAUUGAGCAUCA
# B12: chr7:54825262:54825263:-_ENSG00000132432_ENST00000352861|hu_hu|hu_hu_hu_mus_False|18_38 (ssRNA)
# RNA: GGGAGUUCUACAGUCCGACGAUCCUGCCGGCUGGGCUCCACAAACUGCAUUACCUGAUCCAUGUUUGUUGGAUGGCGGAUUGAGAGCGUAGAGACAACGUAGCACUGAGAGAACCGGAUGGAGGCCAACCGGAAGCUGGCAACCAACAGAGGAUUGAGCAUCA
# B13: chr2:42543136:42543137:+_ENSG00000143924_ENST00000318522|hu_mus|FALSE|FALSE (ssRNA)
# RNA: GGGAGUUCUACAGUCCGACGAUCAUCUACUGAGUAGCGCAUCACAGACAGCUGCUCAUUGCCAUCCGUGUGGAUUGACACCAGAUCUCUUGUUUCUGCAUCCAGAACAAACCACCUGCCUGAGUGCGUUCCAAUGGCUACCACCAACAGAGGAUUGAGCAUCA
# B14: chr19:8913615:8913616:-_ENSMUSG00000071658_ENSMUST00000096259|mus_hu|mus_mus_mus_hu_False|48_78 (ssRNA)
# RNA: GGGAGUUCUACAGUCCGACGAUCAGGGUACCAAAACCUUCUGCCUGAAAUGGGUGCCCCACCCUGCAGGGAGUUGCAGCUGAAAGUAUCCGUAGCAGAAGCAGUGACUAUACGAAAGGAGGCCCCUGGGGAGGGCCAGGCCAGCAACAGAGGAUUGAGCAUCA
# Molecular target: T1, UNK ZnF1-3 (human, UniProt Q9C0B0 31-174)
# T1 sequence: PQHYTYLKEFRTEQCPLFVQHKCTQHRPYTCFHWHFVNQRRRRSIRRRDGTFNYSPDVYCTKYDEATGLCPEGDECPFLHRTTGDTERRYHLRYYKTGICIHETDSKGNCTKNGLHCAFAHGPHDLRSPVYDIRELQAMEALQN
# Assay: nsRBNS (natural sequence RNA bind-n-seq); RBNS binding buffer (assumed for nsRBNS): 25 mM Tris pH 7.5, 150 mM KCl, 3 mM MgCl2, 0.01% Triton X-100, 500 ug/ml BSA, 20 U/ml SUPERase-In, 4 C; UNK is unkempt and MSI1 is Musashi-1; names of the RNAs are library labels; protein concentration not given here; high values mean tight binding
row,Binder,binding signal [enrichment R]
1,B1,0.675
2,B2,0.662
3,B3,0.727
4,B4,0.84
5,B5,1.51
6,B6,5.26
7,B7,1.28
8,B8,0.563
9,B9,10
10,B10,4.46
11,B11,0.53
12,B12,0.908
13,B13,0.836
14,B14,1.24
